Inhibition data for 59 molecules are collected here from PubChem BioAssay AID1992 (Sanford-Burnham Center for Chemical Genomics, 2009).

In all, about 50,000 compounds went through this assay and about 350 (0.7%) were called active. Many of the other results were omitted from the sample, so actives are more common in it than they were. Unmarked numbers belong to inactive results. Rule as the data show it: active = inhibition above about 60%; inactive = the rest.

Dual specificity protein phosphatase 3 (Homo sapiens), sequence (P51452 whole entry, looked up): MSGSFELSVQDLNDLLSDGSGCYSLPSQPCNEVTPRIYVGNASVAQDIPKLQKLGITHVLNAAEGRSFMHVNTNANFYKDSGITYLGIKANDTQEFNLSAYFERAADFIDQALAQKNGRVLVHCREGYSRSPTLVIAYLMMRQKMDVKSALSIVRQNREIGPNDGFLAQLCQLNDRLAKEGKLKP

This test concerns the target Dual specificity protein phosphatase 3 (Homo sapiens) (UniProt P51452). The experiment in a line: VHR1 phosphatase inhibitors, primary screen, biochemical, colorimetric, HTS (AID 1992). Conditions: recombinant VHR phosphatase, colorimetric substrate read-out; at 20 µM; active compounds read high.
The inhibition is the drop in the measured response relative to a control, in per cent. As to `Cc1ccc(-c2ccc(C)cc2N)c(N)c1`, the inhibition was -3%.
For `O=C(Nc1ncc(Br)cc1Br)c1cccc2ccccc12`, the inhibition is 101%.
Under `O=C(CC1Nc2ccccc2NC1=O)Nc1ccccc1NC(=O)CC1Nc2ccccc2NC1=O` (centres undefined) stands 97.7% (active); under `CCCOc1ccc(C(=O)Nc2ccc(N(CC)CC)cc2)cc1`, -10.9%.
Turning to `CC1CCCC(C)C1NC1=C(Cl)C(=O)c2ccccc2C1=O` (centres undefined), the inhibition is -2.5%.
The result for `COC(=O)C1=C(C)N=c2s/c(=C\c3cc(OC)c(OC)cc3[N+](=O)[O-])c(=O)n2C1c1ccccc1` (centres undefined) reads -6%.
On to `CCOC(=O)c1c(N2C(=O)C3CC(C)=C(C)CC3C2=O)sc2c1CCCC2` (centres undefined), for which the inhibition was -3.1%.
Under `CC(C)(C)c1ccc(/C=N/NC(=O)Cc2cccc3ccccc23)cc1` stands -3.8%; under `Cc1cc(C)c2nc3s/c(=C\c4ccc(N(C)C)cc4)c(=O)n3c2c1`, -22.7%; under `COC(=O)Nc1ccc(S(=O)(=O)N2CCN(c3ccccc3OC)CC2)cc1`, -59.1%.
The result for `CCOC(=O)c1c(NC(=O)c2ccccc2OC)sc(C(=O)Nc2ccccc2F)c1C` reads -11.7%; that for `CCCCCCOc1ccc(/C=C2/C(=O)ON=C2c2ccccc2)cc1`, 1.2%; that for `C=CCc1ccccc1OCCOc1c(I)cc(/C=C2/SC(=S)N(C)C2=O)cc1OC`, -23.1%.
The result for `O=C(O)c1cc(-c2ccc(/C=N/Nc3ccc(Cl)c(Cl)c3)o2)ccc1Cl` reads 89.1% (active).
For `O=C(N/N=C/c1ccc(-c2cccc(Cl)c2)o1)c1cccnc1`, the inhibition is -17.2%.
The result for `O=C1C(=O)N(Cc2ccccc2)C2C=CC=CC12` (centres undefined) reads 7.6%; that for `COc1ccc(OC)c(/C=C/C(=O)Nc2ccc(N(C)C)cc2)c1`, -29.5%.
The result for `O=C1c2cccc3cc(Br)cc(c23)C(=O)N1Nc1ccccc1` reads -21.6%.
For the molecule `Cc1cccc(NC(=O)CCCOc2ccccc2)c1C`, the inhibition was -23.5%.
Under `CC(C)CN1C(=O)/C(=C/c2cccc(Oc3ccccc3)c2)SC1=S` stands -0.1%; under `c1ccc(-c2nnc(SC3CCCC3)nc2-c2ccccc2)cc1`, -9.1%.
Under `CC(=O)c1sc(NC(=O)c2cc(Cl)ccc2[N+](=O)[O-])nc1C` stands 4.8%.
The result for `COc1ccccc1/C=N/NC(=O)CCc1c(C)n[nH]c1C` reads -1.8%; that for `Fc1cnc(NN=Cc2cccs2)nc1N1CCOCC1`, -10.8%; that for `CC12CCC(CC1=O)C(C)(C)N2` (centres undefined), -18.3%.
`COC(=O)c1cc(C(=O)Nc2ncccc2C)cc([N+](=O)[O-])c1`: the inhibition was 7.6%.
Under `CC(C)c1ccc(C(=O)NC2CC2)cc1` stands 0%; under `COc1ccc(N2C(=O)C3C4C=CC(C4=C(C)C)C3C2=O)c([N+](=O)[O-])c1` (centres undefined), 4.6%.
Under `CC(=O)Nc1ccc(N2C(=O)C3C4C=CC(CC4)C3C2=O)cc1` (centres undefined) stands -14%.
For `CCOC(=O)C1=C(O)CSC1=Nc1cccc(Cl)c1`, the inhibition is -1.6%.
Under `CCOC(=O)c1c(NC(=O)c2cc(OC)c(OC)c(OC)c2)sc(C(N)=O)c1C` stands 1.3%.
Under `COc1ccccc1OCCOc1ccc(/C=N/n2cnnc2)cc1` stands 14.5%; under `Cc1cc2c(cc1C)-c1nc3ccccc3c(=O)n1C(C)(C)C2`, -9.1%; under `CC1=NN(c2ccc(S(N)(=O)=O)cc2)C(=O)/C1=C\c1ccc(-c2cc([N+](=O)[O-])ccc2C)o1`, 77.1% (active).
Under `O=c1oc2c(-c3cc(Cl)ccc3Cl)cc(O)cc2s1` stands 14%.
As to `CCOc1cccc2c1NC(C)(C)C(=S)C2=C1SC(C(=O)OC)=C(C(=O)OC)S1`, the inhibition was -4.6%.
The result for `COc1ccc(CCNS(=O)(=O)c2cccc([N+](=O)[O-])c2)cc1` reads 8.5%; that for `O=C(O)CCN1C(=O)/C(=C/c2ccc(-c3cc(Cl)ccc3Cl)o2)SC1=S`, 73% (active); that for `COc1cccc(NC(=O)CN(c2cccc([N+](=O)[O-])c2)S(=O)(=O)c2ccccc2)c1`, -23.4%.
Under `Cc1ccc(C(=O)NCCNc2ccc([N+](=O)[O-])cc2Cl)cc1` stands -20.4%; under `COc1ccc(C(=O)/C=C/Nc2cccc(Cl)c2Cl)cc1`, 3.3%.
As for `Cc1nc2cc(-c3ccc(Br)cc3)[nH]n2c(=O)c1C`, the inhibition was 10.2%.
For the molecule `Cc1cc(C(=O)N/N=C/c2ccc(Br)c([N+](=O)[O-])c2)n[nH]1`, the inhibition is -1.6%.
The result for `O=C(Nc1cc(Cl)cc(Cl)c1)C1COc2ccccc2O1` (centres undefined) reads -3%; that for `CC(=O)c1nc2cc([N+](=O)[O-])ccc2n1Cc1ccccc1`, -31%; that for `COc1ccccc1C1CC(c2ccc(F)cc2)=NN1c1ccccc1` (centres undefined), -3.2%.
The result for `Cc1ccc(C)c(NC(=O)CN(c2ccc(F)cc2)S(=O)(=O)c2ccccc2)c1` reads -21.2%.
Under `Cc1cccc(OCCOc2cccc(/C=N/n3cnnc3)c2)c1` stands 112% (active).
With `O=C(Nc1cccc2ccccc12)c1ccc(-c2ccccc2)cc1`, the inhibition was -1.1%.
The result for `Cc1onc(-c2c(Cl)cccc2Cl)c1C(=O)Nc1sc2c(c1C(N)=O)CCCC2` reads -46.5%.
Under `O=C1C=CC2=C3Oc4c(ccc5cc(O)ccc45)C(c4ccccc4C(=O)O)C3C=CC2=C1` (centres undefined) stands 85.5% (active); under `CCC(=O)N(CCC1(c2ccc(F)cc2)CCOC(C)(C)C1)Cc1ccc(OC)c(OC)c1` (centres undefined), -8.3%; under `O=C(O)CCCCCN1C(=O)C(=O)/C(=C(/O)c2ccc(F)cc2)C1c1cccc([N+](=O)[O-])c1` (centres undefined), 5%.
Under `CCOC(=O)c1sc(C)c(C(N)=O)c1N` stands 0.2%; under `CCOC(=O)C(=O)C1CCc2c([nH]c3ccc(C)cc23)C1=O` (centres undefined), -0.5%; under `Cc1cc(/C=C2/NC(=O)NC2=O)c(C)n1-c1ccc(Cl)cc1`, -8.6%.
With `O=C1C=CC(=O)N1Nc1c(Cl)cc(Cl)cc1Cl`, the inhibition was 102% (active).
Regarding `Cc1ccc(-c2ccc(/C=C3\Sc4ccccc4C3=O)o2)c([N+](=O)[O-])c1`, the inhibition is -37.5%.
The result for `COc1ccc(C2=C/C(=C/c3cccc(OC)c3OC(C)=O)C(=O)O2)cc1` reads 2.4%.
